Reference: PubChem BioAssay AID1159580 (chemical genetic matrix, 2015)
Several values for one entry are separate records, joined by “and”; a condition that tells them apart may be missing. Equal entries are not always repeated. Among all 5,500 compounds or so, about 2,000 (36%) were called active. About 18% were inconclusive and are not listed. Cut-off read from the data, not from the text of the source: active = normalized growth mostly below about 0.91 (no sharp cut-off); inconclusive = no clear call, values can overlap the other calls; inactive = mostly above about 0.92. This is one part of the list.

Test: chemical genetic growth profiling, strain panel (AID 1159580);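 note: tested at 20 µM; growth read once vehicle control cultures reached saturation at 30 °C; 1 = growth at the plate median or of vehicle wells; lower values mean less growth of the strain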
Conditions: growth OD

Measured: normalized growth

CCCC(C(=O)OCCN(CC)CC)(c1ccccc1)c1ccccc1
inactive: S. cerevisiae deletion strains, locus YJR075W, strain HOC1, active compounds read low 1 and 0.971 | S. cerevisiae deletion strains, locus YKL009W, strain mrt4, active compounds read low 0.982 | S. cerevisiae deletion strains, locus YKL068W, active compounds read low 0.995 | S. cerevisiae deletion strains, locus YKL085W, strain MDH1 (second series), active compounds read low 0.99 | S. cerevisiae deletion strains, locus YKL085W, strain MDH1, active compounds read low 0.99 | S. cerevisiae deletion strains, locus YKL160W, strain elf1, active compounds read low 0.982 | S. cerevisiae deletion strains, locus YKL190W, strain CNB1, active compounds read low 0.995 | S. cerevisiae deletion strains, locus YKR001C, strain vps1, active compounds read low 0.999 | S. cerevisiae deletion strains, locus YKR026C, strain gcn3, active compounds read low 1 | S. cerevisiae deletion strains, locus YKR091W, strain srl3, active compounds read low 1 | S. cerevisiae deletion strains, locus YLL001W, strain dnm1, active compounds read low 0.998 | S. cerevisiae deletion strains, locus YLL026W, active compounds read low 1.01 | S. cerevisiae deletion strains, locus YLL041C, strain sdh2, active compounds read low 1 | S. cerevisiae deletion strains, locus YLR027C, strain aat2, active compounds read low 1 | S. cerevisiae deletion strains, locus YLR039C, strain RIC1, active compounds read low 1.16 | S. cerevisiae deletion strains, locus YLR058C, strain SHM2, active compounds read low 1.01 | S. cerevisiae deletion strains, locus YLR102C, strain apc9, active compounds read low 0.994 | S. cerevisiae deletion strains, locus YLR113W, strain HOG1, active compounds read low 0.966 | S. cerevisiae deletion strains, locus YLR221C, strain rsa3, active compounds read low 0.991 | S. cerevisiae deletion strains, locus YLR258W, strain gsy2, active compounds read low 0.989 | S. cerevisiae deletion strains, locus YLR262C, strain YPT6 (second series), active compounds read low 1.12 | S. cerevisiae deletion strains, locus YLR262C, strain YPT6, active compounds read low 1.25 | S. cerevisiae deletion strains, locus YLR268W, strain sec22, active compounds read low 0.977 | S. cerevisiae deletion strains, locus YLR320W, strain mms22, active compounds read low 0.968 | S. cerevisiae deletion strains, locus YLR330W, strain CHS5, active compounds read low 1.01 | S. cerevisiae deletion strains, locus YLR342W, strain FKS1 (second series), active compounds read low 0.941 | S. cerevisiae deletion strains, locus YLR342W, strain FKS1, active compounds read low 0.999 | S. cerevisiae deletion strains, locus YLR357W, strain rsc2, active compounds read low 0.935 | S. cerevisiae deletion strains, locus YLR370C, strain arc18, active compounds read low 1 | S. cerevisiae deletion strains, locus YLR371W, strain rom2, active compounds read low 0.985 | S. cerevisiae deletion strains, locus YLR384C, strain iki3, active compounds read low 1.01 | S. cerevisiae deletion strains, locus YLR418C, strain cdc73, active compounds read low 0.883 | S. cerevisiae deletion strains, locus YML016C, strain PPZ1, active compounds read low 1.01 | S. cerevisiae deletion strains, locus YML032C, strain rad52, active compounds read low 0.989 | S. cerevisiae deletion strains, locus YML120C, strain ndi1, active compounds read low 0.989 | S. cerevisiae deletion strains, locus YML124C, strain tub3, active compounds read low 0.995 | S. cerevisiae deletion strains, locus YMR058W, strain fet3, active compounds read low 1 | S. cerevisiae deletion strains, locus YMR078C, strain ctf18, active compounds read low 0.99 | S. cerevisiae deletion strains, locus YMR125W, strain sto1, active compounds read low 1.01 | S. cerevisiae deletion strains, locus YMR129W, active compounds read low 0.983 | S. cerevisiae deletion strains, locus YMR205C, strain PFK2, active compounds read low 0.972 | S. cerevisiae deletion strains, locus YMR223W, strain ubp8, active compounds read low 0.967 | S. cerevisiae deletion strains, locus YMR231W, strain pep5, active compounds read low 1.01 | S. cerevisiae deletion strains, locus YMR263W, strain SAP30, active compounds read low 1 | S. cerevisiae deletion strains, locus YMR307W, strain GAS1, active compounds read low 1.03 | S. cerevisiae deletion strains, locus YNL067W, strain RPL9B, active compounds read low 0.996 | S. cerevisiae deletion strains, locus YNL071W, strain lat1, active compounds read low 0.957 | S. cerevisiae deletion strains, locus YNL128W, strain TEP1, active compounds read low 0.992 | S. cerevisiae deletion strains, locus YNL153C, strain GIM3, active compounds read low 1.02 and 1.01 | S. cerevisiae deletion strains, locus YNL183C, strain NPR1, active compounds read low 0.946 | S. cerevisiae deletion strains, locus YNL197C, strain WHI3, active compounds read low 1.01 | S. cerevisiae deletion strains, locus YNL209W, strain ssb2, active compounds read low 1.02 | S. cerevisiae deletion strains, locus YNL224C, strain SQS1, active compounds read low 1.02 | S. cerevisiae deletion strains, locus YNL233W, strain BNI4, active compounds read low 1.01 | S. cerevisiae deletion strains, locus YNL248C, strain rpa49, active compounds read low 0.989 | S. cerevisiae deletion strains, locus YNL250W, strain rad50, active compounds read low 0.981 | S. cerevisiae deletion strains, locus YNL271C, strain bni1, active compounds read low 0.994 | S. cerevisiae deletion strains, locus YNL298W, strain CLA4, active compounds read low 0.989 | S. cerevisiae deletion strains, locus YNL307C, strain MCK1, active compounds read low 0.983 | S. cerevisiae deletion strains, locus YNL322C, strain KRE1 (second series), active compounds read low 1.01 | S. cerevisiae deletion strains, locus YNL322C, strain KRE1, active compounds read low 0.985 | S. cerevisiae deletion strains, locus YNR049C, strain mso1, active compounds read low 1.01 | S. cerevisiae deletion strains, locus YNR052C, strain pop2, active compounds read low 0.986 | S. cerevisiae deletion strains, locus YOL006C, strain TOP1, active compounds read low 1.05 | S. cerevisiae deletion strains, locus YOL012C, strain htz1 0.951 | S. cerevisiae deletion strains, locus YOL147C, strain pex11, active compounds read low 0.995 | S. cerevisiae deletion strains, locus YOR001W, strain rrp6, active compounds read low 0.977 | S. cerevisiae deletion strains, locus YOR061W, strain CKA2, active compounds read low 1.01 | S. cerevisiae deletion strains, locus YOR069W, strain VPS5, active compounds read low 1 | S. cerevisiae deletion strains, locus YOR070C, strain gyp1, active compounds read low 1 | S. cerevisiae deletion strains, locus YOR080W, strain dia2, active compounds read low 0.993 | S. cerevisiae deletion strains, locus YOR083W, strain WHI5 (second series), active compounds read low 0.993 | S. cerevisiae deletion strains, locus YOR083W, strain WHI5, active compounds read low 0.983 | S. cerevisiae deletion strains, locus YOR106W, strain vam3, active compounds read low 0.979 | S. cerevisiae deletion strains, locus YOR136W, strain idh2, active compounds read low 0.993 | S. cerevisiae deletion strains, locus YOR144C, strain elg1, active compounds read low 0.989 | S. cerevisiae deletion strains, locus YOR184W, strain ser1, active compounds read low 0.99 | S. cerevisiae deletion strains, locus YOR231W, strain MKK1, active compounds read low 0.98 | S. cerevisiae deletion strains, locus YOR265W, strain rbl2, active compounds read low 1.01 | S. cerevisiae deletion strains, locus YOR270C, strain vph1, active compounds read low 0.942 | S. cerevisiae deletion strains, locus YOR290C, strain snf2, active compounds read low 0.998 | S. cerevisiae deletion strains, locus YOR316C, strain cot1, active compounds read low 1 | S. cerevisiae deletion strains, locus YPL051W, strain arl3, active compounds read low 0.972 | S. cerevisiae deletion strains, locus YPL055C, strain LGE1, active compounds read low 1.01 | S. cerevisiae deletion strains, locus YPL078C, strain atp4, active compounds read low 0.998 | S. cerevisiae deletion strains, locus YPL106C, strain sse1, active compounds read low 1.02 | S. cerevisiae deletion strains, locus YPL240C, strain hsp82, active compounds read low 0.998 | S. cerevisiae deletion strains, locus YPL241C, strain CIN2, active compounds read low 1 | S. cerevisiae deletion strains, locus YPL256C, strain CLN2, active compounds read low 0.994 | S. cerevisiae deletion strains, locus YPR119W, strain clb2, active compounds read low 0.996 | S. cerevisiae deletion strains, locus YPR141C, strain kar3, active compounds read low 0.996 | S. cerevisiae deletion strains, locus YPR163C, strain tif3, active compounds read low 0.995 | S. cerevisiae deletion strains, locus YPR167C, strain met16, active compounds read low 0.993 | S. cerevisiae deletion strains, strain wtn01, active compounds read low 0.974 | S. cerevisiae strains, strain wild type, active compounds read low 1.01
